# Nrf2 block: inhibitors of Nrf2 signaling | A549 ARE-Fluc reporter, luciferase luminescence, 18-24 h | Potency, µM (doses to about 46 µM), most hits filed as inhibitors | hit rate 2.1% among 360,000 | AID 504444; note: nearly all actives have a fitted effect of over 60% in size
#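 Cells were seeded and rested 2 h, then exposed to compounds for 18-24 h. CellTiter-Fluor was read first as a viability measure. BugLite was added 15 min before the final luminescent read of ARE-luciferase activity in A549 cells.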
# A549 tox-1: kills or reduces viability of A549 cells in Nrf2 counter-screen | A549 ARE-Fluc cells, CellTiter-Fluor viability, 18-24 h | Potency, µM (top dose mostly 46 µM), actives largely listed as inhibitors | hit rate 0.16% among 390,000 | AID 504648
#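 A549 ARE_Fluc cells in 5% FBS OPTI-MEM were exposed to compounds in concentration-response for 18-24 h at 37 deg C. Viability was read by CellTiter-Fluor fluorescence (Ex 405/Em 525) after 30 min, before the luciferase read.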
# ATXN viability: viability counter-screen for ATXN expression inhibitors; S2 cells (HEK-293 line with an ATXN2-luciferase reporter) viability, CellTiter-Fluor protease fluorescence, 24 h; hit rate 0.49% among 400,000; Potency, µM (highest dose often 56.7 µM), usual class: cytotoxic; note: nearly all actives have a fitted effect of over 40% in size
# ATXN2 expr inh: inhibitors of ATXN2 expression | HEK-293 ATXN2-luciferase reporter, luminescence, 24 h | Potency, µM (highest dose often 57 µM), hits mostly inhibitors | hit rate 0.72% among 360,000; note: nearly all actives have a fitted effect of over 55% in size
#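 qHTS (up to 57 uM final) was run with 24 h compound exposure of reporter cells at 37 °C. Each well was multiplexed: SteadyGlo luminescence measured ATXN2-luciferase expression after a fluorogenic Gly-Phe-AFC viability readout (25 uM final).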
# HepG2 viability: counter-screen for TGF-b inhibitors: cytotoxicity in HepG2 cells. HepG2 CAGA-GFP viability, ATP luminescence, 18 h. hit rate 0.76% among 410,000. AID 588856. Potency, µM (titrated, usually from 46.1 µM), most hits filed as cytotoxic
#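 HepG2 CAGA-GFP cells (1000/well, DMEM with 1% FBS) received compound, then TGF-beta at 500 pg/mL final, and were incubated 18 hours at 37 degrees C. Viability was read by CellTiter-Glo luminescence. Media-only wells were set as complete cell-killing and DMSO as no toxicity.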
# TGFb inhibitor: inhibitors of TGF-b signaling; HepG2 CAGA-GFP TGF-b/SMAD3 reporter, GFP fluorescence, 18 h; TGF-beta stimulated, 500 pg/mL final; Potency, µM (top dose mostly 46.1 µM), hits mostly inhibitors; hit rate 1.2% among 410,000; AID 588855; note: nearly all actives have a fitted effect of over 65% in size
#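 HEPG2 CAGA-GFP reporter cells (1000/well, DMEM with 1% FBS) received compounds, then recombinant TGF-beta at 500 pg/mL final for 18 hours at 37 degrees C. Per-cell GFP summed per well was normalised to unstimulated and stimulated DMSO controls before curve fitting.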
# FLuc counter 3: blocks purified firefly luciferase in Nrf2 counterscreen | AID 720522 | Potency, µM (top dose mostly 57.5 µM), usual class: inhibitors | purified firefly luciferase, luminescence inhibition | shares compounds with Nrf2 block | hit rate 4% among 1,400; note: nearly all actives have a fitted effect of over 65% in size
# Target sequence (P08659 whole entry, looked up): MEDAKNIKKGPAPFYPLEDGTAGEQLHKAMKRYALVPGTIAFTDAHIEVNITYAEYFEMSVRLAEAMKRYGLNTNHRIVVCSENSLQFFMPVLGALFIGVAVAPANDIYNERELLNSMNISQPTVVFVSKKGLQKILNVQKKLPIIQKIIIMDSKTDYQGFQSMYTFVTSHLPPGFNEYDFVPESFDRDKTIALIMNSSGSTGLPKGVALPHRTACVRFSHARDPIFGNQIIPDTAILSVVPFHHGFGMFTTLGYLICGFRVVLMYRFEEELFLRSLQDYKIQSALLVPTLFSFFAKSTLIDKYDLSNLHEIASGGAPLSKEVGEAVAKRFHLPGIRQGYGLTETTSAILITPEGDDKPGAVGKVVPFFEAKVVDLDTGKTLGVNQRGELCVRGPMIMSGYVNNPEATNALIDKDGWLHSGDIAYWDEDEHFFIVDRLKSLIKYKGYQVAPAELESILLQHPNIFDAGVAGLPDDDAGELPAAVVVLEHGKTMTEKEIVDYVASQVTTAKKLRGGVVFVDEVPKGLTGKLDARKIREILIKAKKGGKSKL
# A549 tox-2: A549 cytotoxicity, Nrf2 inhibitor counterscreen; hit rate 2% among 1,400; AID 720523; A549 ARE-Fluc cells, cytotoxicity counterscreen; Potency, µM (series often up to 46.1 µM), most hits filed as inhibitors; shares compounds with Nrf2 block;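 note: cells exposed to compounds for 18 to 24 hours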
# Nrf2 ARE inh: Nrf2 inhibition confirmed, A549 ARE-luciferase | shares compounds with Nrf2 block | A549 ARE-firefly luciferase reporter, luminescence | hit rate 74% among 1,400 | AID 720524 | Potency, µM (titrated, usually from 46.1 µM), usual class: inhibitors; note: nearly all actives have a fitted effect of over 65% in size
# Numbers stand for hits; . = inactive; ? = inconclusive; / = not tested or not shown; ! = not active in a repeat; [ ] = remark or other dose. Rows were chosen to be rich in hits. Some 3.8% of all compounds tested hit in one or more screens of this group. Calls come from the whole dose curve; as a rule, active = well fitted curve in the direction sought with a large enough effect; inconclusive = small, poorly fitted or top-dose-only effect, or another doubt; inactive = no such curve, though single readings can be large; an effect the other way counts as inactive or inconclusive.
SMILES,Nrf2 block,A549 tox-1,ATXN viability,ATXN2 expr inh,HepG2 viability,TGFb inhibitor,FLuc counter 3,A549 tox-2,Nrf2 ARE inh
CCOc1ccc(-c2c(C(=O)N/N=C/C3CC=CCC3)nnn2-c2nonc2N)cc1 (centres undefined),.,.,.,.,.,.,/,/,/
O=C(Nc1cccn(Cc2c(Cl)cccc2Cl)c1=O)c1ccccc1Cl,1.5µM,.,.,.,.,?,.,.,9.2µM
O=C(Cc1ccc([N+](=O)[O-])cc1)N1CCCCCC1,.,.,.,.,.,.,/,/,/
O=C(Nc1ccc(Cl)cc1)Nc1ccc(N2CCCC2)c(S(=O)(=O)Nc2ccccc2Cl)c1,3.26µM,?,.,?,.,?,.,?,6.51µM
O=C(Nc1ccn(Cc2c(F)c(F)cc(F)c2F)n1)c1ccc(COc2cc(Cl)ccc2Cl)o1,?,.,.,.,.,.,/,/,/
CCN1CCN(C(=O)/C=C/c2ccc(C(C)C)cc2)CC1,?,.,.,.,.,.,/,/,/
O=C(Nc1ncc(Cc2ccc(C(F)(F)F)cc2)s1)c1ccc(-c2cccc([N+](=O)[O-])c2)o1,5.8µM,.,?,.,.,.,.,.,6.5µM
O=S1(=O)c2cccc3cccc(c23)N1CCCN1CCN(c2ccc(F)cc2)CC1,/,/,.,.,/,/,/,/,/
CCC(C)N1CCC2(CC1)N=c1c(c3c4c5c(C)c(O)c3c(O)c1=NC(=O)C(C)=CC=C[C@H](C)[C@H](O)[C@@H](C)[C@@H](O)[C@@H](C)[C@H](OC(C)=O)[C@H](C)[C@@H](OC)C=CO[C@@](C)(O5)C4=O)N2 (some centres undefined),8.2µM,?,/,.,.,.,.,?,?
CN(C)C(=O)[C@@H]1C[C@@H](Sc2nc3ccccc3[nH]2)CN1Cc1ccnc2ccccc12,/,/,.,/,/,/,/,/,/
Cc1ccc(S(=O)(=O)NCc2ccncc2)cc1,2.6µM,.,.,.,.,?,.,.,18µM
O=C(CCc1nc(-c2ccc(Cl)cc2)no1)NC1CCCCC1,?,.,?,.,.,.,/,/,/
O=C(CN1CCCCC1)Nc1cccc(Oc2ccccc2)c1,.,.,.,.,.,.,/,/,/
O=C(OCc1cc(=O)n2nc(C3CC3)sc2n1)c1ccc(NC(=O)c2ccccc2Cl)cc1,/,.,.,.,.,.,/,/,/
COc1cc(CCC(=O)OCC(=O)Nc2cccc(S(=O)(=O)N(C)C)c2)cc(OC)c1OC,.,.,.,.,.,.,/,/,/
CCn1c(-c2cccc(OC)c2)nc2cc(NC(C)=O)cc(C(=O)N3CCC[C@H]3C(=O)OC)c21,/,/,.,/,/,/,/,/,/
Cc1nc(C)c(C(=O)N2CCCC(C(=O)c3ccc4ccccc4c3)C2)s1 (centres undefined),?,.,/,.,.,.,/,/,/
S=C(NCCc1ccccc1)Nc1cccc2cnccc12,3.66µM,.,.,?,.,?,0.0426µM,.,2.59µM
CCc1cccc(-n2nnc(-c3nc(-c4cccs4)no3)c2N)c1,?,.,/,/,.,.,/,/,/
Cc1ccc(NC(=O)c2ncn(CCCNCCCN3CCCC3=O)n2)cc1C,.,.,.,.,.,.,/,/,/
CCCC[n+]1c(/C=C/c2c(OC)cc(OC)cc2OC)ccc2ccccc21,/,/,/,/,.,.,.,?,1.64µM
Cc1ccc(S(=O)(=O)Nc2c(C)nn(C)c2C)c(C)c1,?,.,.,.,.,.,/,/,/
O=S1(=O)CCOC[C@H](CC2CCCCC2)N1Cc1ccccc1F,.,.,?,.,.,?,/,/,/
Cn1nccc1C(=O)NC1CCCc2c1cnn2-c1ccc(C(C)(C)C)cc1 (centres undefined),0.73µM,.,?,.,.,.,?,.,0.73µM
CCCCCn1c2c(c(=N)c3ccccc31)CCC2,2.6µM,.,.,?,.,?,.,.,4.1µM
SMILES,Nrf2 block,A549 tox-1,ATXN viability,ATXN2 expr inh,HepG2 viability,TGFb inhibitor,FLuc counter 3,A549 tox-2,Nrf2 ARE inh
O=C(O)c1ccc(N2C(=O)/C(=C/C=C/c3ccccc3)SC2=S)cc1,.,.,.,.,.,.,/,/,/
O=C1c2ccccc2C(=O)N1CC(O)Cn1nnc2ccccc21 (centres undefined),.,.,.,.,.,.,/,/,/
CC(C)C(c1nnnn1C1CCCC1)N(C)C1CCCCC1 (centres undefined),.,.,.,.,.,.,/,/,/
COc1ccc(-c2nc(CN3CCN(c4ncnc5ccccc45)CC3)c(C)o2)c(OC)c1,8.2µM,?,.,?,.,?,.,.,8.2µM
CCOC(=O)C1(CCc2ccccc2)CCN(C(=O)C2CCOCC2)CC1,.,.,.,.,.,.,/,/,/
COc1ccc(N2CCN(C(=O)c3nc(SC)ncc3Cl)CC2)cc1,.,.,.,.,.,.,/,/,/
COCCN(Cc1ccc(F)cc1)C(=O)c1cc2ccccc2oc1=O,.,.,.,.,.,.,/,/,/
O=C(Cc1ccc(NC(=O)C2CCN(C(=O)C3CCCC3)CC2)cc1)Nc1cccc(C(=O)N2CCCCC2)c1,.,.,.,.,.,.,/,/,/
C=CCn1cccc(C(=O)Nc2ccc(Cl)cc2)c1=O,?,.,.,.,.,.,/,/,/
Cc1ccc(S(=O)(=O)n2nc(OC(=O)c3ccccc3C)cc2N)cc1,5.8µM,.,.,.,.,.,.,.,2.3µM
Cc1cccc(NC(=O)CSc2nnc(CNC(=O)c3ccco3)o2)c1,.,.,.,.,.,.,/,/,/
CCOc1ccc(-n2c(-c3ccccc3)c[n+]3c2CCC3)cc1,2.3µM,.,?,.[11.3 µM],.,?,.,.,16µM
CN(CCOc1ccc(Cl)cc1)C(=O)c1cccc(S(=O)(=O)N2CCN(c3ccccc3)CC2)c1,5.8µM,?,.,.,.,?,.,.,23.1µM
CNC(=O)CSc1nc2cc(S(=O)(=O)Nc3ccc(OC)cc3)ccc2o1,.,.,.,.,.,.,/,/,/
CN(C)c1ccc(/C=C/c2cc3ccccc3c[n+]2C)cc1,/,/,/,/,.,10µM,.,?,6.51µM
C=CCn1c(Oc2ccc(C=O)cc2OCC)nc2c1c(=O)n(C)c(=O)n2C,.,.,.,/,.,.,/,/,/
Cc1ccc(-n2ncc3c2CCCC3NC(=O)c2ocnc2C)cc1C (centres undefined),2.3µM,.,?,.,.,.,.,.,3.3µM
CCCCOc1ccccc1NC(=O)c1scc2c1OCCO2,5.17µM,.,.,?,.,.,.,.,.
CCCC(=O)NC(c1ccccc1OC)c1ccc2cccnc2c1O (centres undefined),7.31µM,?,.,?,.,.,.,.,9.2µM
Cc1nnsc1C(=O)NC1CCCc2c1cnn2-c1ccc(F)cc1F (centres undefined),1.2µM,.,.,.,.,.,.,.,3.7µM

# Screening data deposited in PubChem by National Center for Advancing Translational Sciences (NCATS).
